Assay [1] can be described thus: ATG_GRE_CIS: Attagene CIS-FACTORIAL HepG2 Assay for human Glucocorticoid Response Elements (GRE) (AID 2282947). Particulars: HepG2 GRE cis-reporter, Attagene multiplex mRNA; actives raise or lower the signal. The method, boiled down: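 Reporter transcripts read by RT-PCR with capillary electrophoresis fluorescence after a 24 h chemical exposure of HepG2 cells transiently transfected with multiple cis-element reporter units. Gain or loss fitted against DMSO.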

Assay [2] can be described thus: ATG_ISRE_CIS: Attagene CIS-FACTORIAL HepG2 Assay for human Interferon Regulatory Factor 1 (IRF1) binding to an Interferon-Stimulated Response Element (ISRE) (AID 2282948). Particulars: HepG2 ISRE cis-reporter (Attagene), mRNA transcription readout; actives raise or lower the signal. An outline of the steps: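 Endogenous transcription factor activity read as reporter transcript abundance via RT-PCR and capillary electrophoresis. HepG2 cells transiently transfected, 24 h chemical exposure. Gain or loss fitted against DMSO baseline.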

Assay [3] is described as follows: ATG_M_32_CIS: Attagene CIS-FACTORIAL HepG2 Assay for M32 Transcription Factor (Internal Marker) (AID 2282949).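 Also: background control marker of the multiplexed CIS panel rather than a real target.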 Particulars: HepG2 Attagene cis-factorial M32 reporter, mRNA; actives raise or lower the signal. An outline of the steps:
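HepG2 transfectants (cis-regulated reporter transcription units) dosed 24 h. Reporter mRNA by RT-PCR plus CE, analysed as gain or loss relative to DMSO.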

A short description of assay [4]: ATG_M_06_CIS: Attagene CIS-FACTORIAL HepG2 Assay for M06 Transcription Factor (Internal Marker) (AID 2282950). Particulars: HepG2 Attagene CIS-FACTORIAL M06 internal marker reporter; actives raise or lower the signal. The method, boiled down:
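Steps: transfect HepG2 with multiplexed cis-element reporter constructs; dose chemical 24 h; extract RNA with DNase treatment; reverse-transcribe, PCR-amplify, 6-FAM label, HpaI digest; separate fragments by capillary electrophoresis. Activity fitted both directions versus DMSO.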

Assay [5] addresses Hypoxia-inducible factor 1-alpha (Homo sapiens) (UniProt Q16665). In words: ATG_HIF1a_CIS: Attagene CIS-FACTORIAL HepG2 Assay for human Hypoxia Inducible Factor 1 (HIF1A) (AID 2282951). Particulars: HepG2 Attagene cis-factorial HIF1a reporter transcription; actives raise or lower the signal. An outline of the steps:
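Transient MRTU transfection of human HepG2 liver cells, 24 h compound treatment, then total RNA isolation, oligo(dT) reverse transcription, PCR amplification, fluorescent labelling and capillary electrophoresis of reporter fragments. Gain or loss relative to DMSO.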

In assay [6] the target is Heat shock factor protein 1 (Homo sapiens) (UniProt Q00613). In words: ATG_HSE_CIS: Attagene CIS-FACTORIAL HepG2 Assay for human Heat Shock Transcription Factor 1 (HSE) (AID 2282953). The following applies: HepG2 HSE cis-reporter, Attagene RNA transcription; actives raise or lower the signal. The method, boiled down: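 Cells were transfected with cis-element-driven reporter constructs, dosed for 24 h, then total RNA was reverse-transcribed and reporter cDNA amplified, FAM-labelled and digested with HpaI. Fragments were resolved by capillary electrophoresis; gain or loss was fitted against DMSO.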

A short description of assay [7]: ATG_MRE_CIS: Attagene CIS-FACTORIAL HepG2 Assay for human Metal Responsive Element (MRE) (AID 2282954). The following applies: HepG2 MRE cis-reporter transcription, Attagene multiplex; actives raise or lower the signal. The method, boiled down:
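Endogenous MRE-dependent transcription read as reporter mRNA in transiently transfected human HepG2 cells at 24 h. RNA reverse-transcribed, PCR-amplified, labelled and resolved by capillary electrophoresis; gain or loss relative to DMSO.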

Assay [8] can be described thus: ATG_PBREM_CIS: Attagene CIS-FACTORIAL HepG2 Assay for human Phenobarbital-responsive Enhancer Module (PBREM) (AID 2282955). The following applies: HepG2 PBREM cis-reporter, Attagene multiplexed transcription; actives raise or lower the signal. The method, boiled down: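 Endogenous transcription factors in human liver HepG2 cells drive a PBREM cis-element reporter, whose transcript level after 24 h treatment is quantified by RT-PCR with capillary electrophoresis; activity fitted in both directions against DMSO.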

Assay [9] deals with Paired box protein Pax-6 (Homo sapiens) (UniProt P26367). In words: ATG_Pax6_CIS: Attagene CIS-FACTORIAL HepG2 Assay for human Paired Box 6 (PAX6) (AID 2282956). The following applies: HepG2 CIS-FACTORIAL PAX6 reporter transcription, RNA readout; actives raise or lower the signal. An outline of the steps: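 Read-out is reporter transcript level, measured by RT-PCR with fluorescent primer extension and capillary electrophoresis after 24 h dosing of transfected HepG2 cells. Activity in either direction fitted relative to DMSO control.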

Assay [10] can be described thus: ATG_PXRE_CIS: Attagene CIS-FACTORIAL HepG2 Assay for human Pregnane X Receptor Element (PXRE) (AID 2282957). The following applies: HepG2 Attagene CIS-FACTORIAL PXRE reporter, mRNA; actives raise or lower the signal. The method, boiled down:
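Fluorescent capillary electrophoresis of amplified reporter cDNA gave the signal, collected 24 h after dosing HepG2 cells that held transfected cis-element reporter constructs.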

A short description of assay [11]: ATG_PPRE_CIS: Attagene CIS-FACTORIAL HepG2 Assay for human Peroxisome Proliferator-activated Response Element (PPRE) (AID 2282958). Particulars: HepG2 PPRE cis-element reporter, Attagene transcription factor profiling; actives raise or lower the signal. The method, boiled down:
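HepG2, transient MRTU transfection (cis promoter elements, endogenous TFs). 24 h dosing. RNA → oligo(dT) RT → PCR → 6-FAM primer extension → HpaI digest → CE. Bidirectional fit vs DMSO.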

A short description of assay [12]: ATG_RORE_CIS: Attagene CIS-FACTORIAL HepG2 Assay for human RAR-related Orphan Receptor Element (RORE) (AID 2282959). The following applies: HepG2 Attagene cis-factorial RORE reporter, mRNA; actives raise or lower the signal. The method, boiled down: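 Transient MRTU transfection of human HepG2 liver cells (FuGene 6); 24 h compound exposure; TriZol RNA, oligo(dT) RT, PCR, FAM labeling, HpaI cut, CE fragment analysis. DMSO = negative control/baseline.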

A short description of assay [13]: ATG_Sox_CIS: Attagene CIS-FACTORIAL HepG2 Assay for human SRY-box transcription factor (SOX) (AID 2282960). The following applies: HepG2 Attagene cis-factorial SOX reporter, mRNA; actives raise or lower the signal. The method, boiled down: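 Endogenous factor activity in human liver HepG2 cells carrying transfected cis-regulated reporter units. RNA taken 24 h post-dose, reverse-transcribed, PCR-amplified and sized by capillary electrophoresis. Gain or loss of signal fitted relative to DMSO.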

The target in assay [14] is Transcription factor Sp1 (Homo sapiens) (UniProt P08047). In words: ATG_Sp1_CIS: Attagene CIS-FACTORIAL HepG2 Assay for human Specificity Protein 1 (Sp1) (AID 2282961). Particulars: HepG2 Sp1 cis-reporter transcription, actives raise or lower the signal. The method, boiled down: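 Transient MRTU-transfected HepG2, 24 h compound exposure. Total RNA → oligo(dT) RT → PCR of reporter → 6-FAM primer extension → HpaI digest → CE. Endpoint fitted both directions vs DMSO.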

Assay [15] can be described thus: ATG_SREBP_CIS: Attagene CIS-FACTORIAL HepG2 Assay for human Sterol Regulatory Element Binding (SREBP) (AID 2282962). Particulars: HepG2 Attagene cis-factorial SREBP reporter, mRNA; actives raise or lower the signal. The method, boiled down: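 Endogenous SREBP activity read as cis-element-driven reporter transcript in transiently transfected HepG2, 24 h post-dosing; quantified via RT-PCR plus capillary electrophoresis of fluorescent fragments. Gain or loss of signal fitted relative to DMSO baseline.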

Assay [16] concerns the target Signal transducer and activator of transcription 3 (Homo sapiens) (UniProt P40763). In words: ATG_STAT3_CIS: Attagene CIS-FACTORIAL HepG2 Assay for human Signal Transducer and Activator of Transcription 3 (STAT3) (AID 2282963). The following applies: HepG2, Attagene cis-factorial STAT3 reporter transcription; actives raise or lower the signal. An outline of the steps:
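Readout is reporter transcript quantified by RT-PCR and capillary electrophoresis, with 6-FAM primer extension and HpaI digestion. Total RNA is taken 24 h after dosing transiently transfected HepG2 carrying cis-regulated reporter units. Bidirectional fit against DMSO.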

A short description of assay [17]: ATG_TA_CIS: Attagene CIS-FACTORIAL HepG2 Assay for human TA Basal Promoter (AID 2282964). The following applies: HepG2 Attagene CIS-factorial TA basal promoter reporter; actives raise or lower the signal. The method, boiled down:
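Steps: transfect HepG2 with MRTUs; dose 24 h; isolate RNA, DNase-treat, reverse-transcribe; PCR and FAM-label reporter cDNA; digest with HpaI 2h at 37 C; run capillary electrophoresis. Activity fitted both directions against DMSO.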

The nature of assay [18]: ATG_TCF_b_cat_CIS: Attagene CIS-FACTORIAL HepG2 Assay for human T-Cell-Factor with beta-catenin (TCF/b-cat) (AID 2282965). Particulars: HepG2 TCF/beta-catenin cis-reporter transcription, actives raise or lower the signal. An outline of the steps: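 Endogenous transcription factor activity is captured through cis-promoter reporter constructs transiently introduced into human HepG2 liver cells. Induced reporter mRNA is measured after 24 h and fitted bidirectionally relative to DMSO.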

Assay [19] is described as follows: ATG_TAL_CIS: Attagene CIS-FACTORIAL HepG2 Assay for human TAL Basal Promoter (AID 2282966).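 Also: background control endpoint measuring basal TAL promoter reporter mRNA not a specific factor.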 Particulars: HepG2 Attagene cis-factorial TAL promoter reporter; actives raise or lower the signal. The method, boiled down: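 Transiently transfected HepG2 (cis-regulated reporter units), 24 h treatment, mRNA read by fluorescent CE after RT-PCR; bidirectional fit, DMSO baseline.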

Structures are written as SMILES. Active and inactive are the calls of the source. The calls were made as follows: active = hit-call score of the fitted dose curve at least 0.9, where 1 is the maximum; inactive = score below 0.9.

Chain of Heat shock factor protein 1 (Homo sapiens) (Q00613 whole entry, looked up, the tested form may be a part): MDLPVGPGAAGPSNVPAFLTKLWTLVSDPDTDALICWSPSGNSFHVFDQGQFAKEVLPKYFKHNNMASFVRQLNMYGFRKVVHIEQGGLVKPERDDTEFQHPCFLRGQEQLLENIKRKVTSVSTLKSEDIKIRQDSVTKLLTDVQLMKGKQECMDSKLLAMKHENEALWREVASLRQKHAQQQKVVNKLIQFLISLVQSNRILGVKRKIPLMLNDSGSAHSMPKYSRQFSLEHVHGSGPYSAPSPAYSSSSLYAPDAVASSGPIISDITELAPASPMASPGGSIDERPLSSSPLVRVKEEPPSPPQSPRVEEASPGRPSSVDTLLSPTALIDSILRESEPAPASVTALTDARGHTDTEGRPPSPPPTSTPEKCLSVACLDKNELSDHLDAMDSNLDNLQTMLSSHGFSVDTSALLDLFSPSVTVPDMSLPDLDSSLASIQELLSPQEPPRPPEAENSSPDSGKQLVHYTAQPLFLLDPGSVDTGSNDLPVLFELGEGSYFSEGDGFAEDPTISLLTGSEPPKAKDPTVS
Chain of Paired box protein Pax-6 (Homo sapiens) (P26367 whole entry, looked up): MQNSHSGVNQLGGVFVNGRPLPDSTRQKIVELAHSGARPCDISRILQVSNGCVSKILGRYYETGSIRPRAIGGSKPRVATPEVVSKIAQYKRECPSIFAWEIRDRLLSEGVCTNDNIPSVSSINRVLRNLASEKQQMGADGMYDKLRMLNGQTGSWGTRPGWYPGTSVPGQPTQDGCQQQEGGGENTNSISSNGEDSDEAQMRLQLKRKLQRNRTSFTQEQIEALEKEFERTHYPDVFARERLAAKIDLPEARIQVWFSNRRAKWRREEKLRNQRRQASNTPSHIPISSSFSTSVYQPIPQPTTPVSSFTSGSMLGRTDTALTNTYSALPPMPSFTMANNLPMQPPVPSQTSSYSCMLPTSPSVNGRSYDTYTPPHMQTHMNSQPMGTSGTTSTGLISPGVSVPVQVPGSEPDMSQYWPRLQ
Chain of Signal transducer and activator of transcription 3 (Homo sapiens) (P40763 whole entry, looked up): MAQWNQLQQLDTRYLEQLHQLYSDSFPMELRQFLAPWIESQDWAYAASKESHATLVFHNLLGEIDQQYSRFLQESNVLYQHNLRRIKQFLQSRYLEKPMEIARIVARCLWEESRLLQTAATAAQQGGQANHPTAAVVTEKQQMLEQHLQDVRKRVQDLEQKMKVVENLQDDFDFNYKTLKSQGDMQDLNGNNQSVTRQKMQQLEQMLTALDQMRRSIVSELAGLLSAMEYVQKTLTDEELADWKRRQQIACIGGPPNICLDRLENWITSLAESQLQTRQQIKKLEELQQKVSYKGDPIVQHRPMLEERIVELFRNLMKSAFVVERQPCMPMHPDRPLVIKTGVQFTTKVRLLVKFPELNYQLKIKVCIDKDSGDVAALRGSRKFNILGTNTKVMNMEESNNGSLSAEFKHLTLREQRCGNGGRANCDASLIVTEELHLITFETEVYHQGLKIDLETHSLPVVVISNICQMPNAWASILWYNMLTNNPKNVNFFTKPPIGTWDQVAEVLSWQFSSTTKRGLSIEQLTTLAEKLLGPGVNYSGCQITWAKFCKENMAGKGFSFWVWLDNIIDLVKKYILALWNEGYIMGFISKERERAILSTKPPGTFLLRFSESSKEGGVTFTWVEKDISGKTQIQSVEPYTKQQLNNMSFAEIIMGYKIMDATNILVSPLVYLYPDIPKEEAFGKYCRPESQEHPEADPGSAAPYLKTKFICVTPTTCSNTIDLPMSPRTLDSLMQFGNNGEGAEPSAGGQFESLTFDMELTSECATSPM
Chain of Hypoxia-inducible factor 1-alpha (Homo sapiens) (Q16665 whole entry, looked up, the tested form may be a part): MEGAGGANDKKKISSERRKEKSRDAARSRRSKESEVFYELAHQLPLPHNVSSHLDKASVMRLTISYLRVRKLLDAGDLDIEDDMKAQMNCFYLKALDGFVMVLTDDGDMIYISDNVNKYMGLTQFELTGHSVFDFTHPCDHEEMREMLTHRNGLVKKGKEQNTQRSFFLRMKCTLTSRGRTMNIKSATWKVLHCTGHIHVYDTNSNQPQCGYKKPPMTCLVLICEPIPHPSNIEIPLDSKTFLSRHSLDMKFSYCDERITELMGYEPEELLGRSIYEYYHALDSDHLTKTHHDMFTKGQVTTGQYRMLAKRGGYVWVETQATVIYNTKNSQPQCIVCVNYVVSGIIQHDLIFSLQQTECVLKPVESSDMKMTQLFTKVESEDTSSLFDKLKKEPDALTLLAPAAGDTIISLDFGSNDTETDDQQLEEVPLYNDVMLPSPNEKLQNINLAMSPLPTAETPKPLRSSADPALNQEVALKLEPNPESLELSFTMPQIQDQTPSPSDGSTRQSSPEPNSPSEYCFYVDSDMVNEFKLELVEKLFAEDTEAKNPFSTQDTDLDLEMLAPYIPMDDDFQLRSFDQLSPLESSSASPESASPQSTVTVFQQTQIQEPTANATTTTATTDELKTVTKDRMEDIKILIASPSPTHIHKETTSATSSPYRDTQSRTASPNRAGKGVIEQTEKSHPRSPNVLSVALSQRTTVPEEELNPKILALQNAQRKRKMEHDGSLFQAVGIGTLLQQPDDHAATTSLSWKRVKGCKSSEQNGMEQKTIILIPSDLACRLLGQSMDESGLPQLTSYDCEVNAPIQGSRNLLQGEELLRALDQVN
Chain of Transcription factor Sp1 (Homo sapiens) (P08047 whole entry, looked up): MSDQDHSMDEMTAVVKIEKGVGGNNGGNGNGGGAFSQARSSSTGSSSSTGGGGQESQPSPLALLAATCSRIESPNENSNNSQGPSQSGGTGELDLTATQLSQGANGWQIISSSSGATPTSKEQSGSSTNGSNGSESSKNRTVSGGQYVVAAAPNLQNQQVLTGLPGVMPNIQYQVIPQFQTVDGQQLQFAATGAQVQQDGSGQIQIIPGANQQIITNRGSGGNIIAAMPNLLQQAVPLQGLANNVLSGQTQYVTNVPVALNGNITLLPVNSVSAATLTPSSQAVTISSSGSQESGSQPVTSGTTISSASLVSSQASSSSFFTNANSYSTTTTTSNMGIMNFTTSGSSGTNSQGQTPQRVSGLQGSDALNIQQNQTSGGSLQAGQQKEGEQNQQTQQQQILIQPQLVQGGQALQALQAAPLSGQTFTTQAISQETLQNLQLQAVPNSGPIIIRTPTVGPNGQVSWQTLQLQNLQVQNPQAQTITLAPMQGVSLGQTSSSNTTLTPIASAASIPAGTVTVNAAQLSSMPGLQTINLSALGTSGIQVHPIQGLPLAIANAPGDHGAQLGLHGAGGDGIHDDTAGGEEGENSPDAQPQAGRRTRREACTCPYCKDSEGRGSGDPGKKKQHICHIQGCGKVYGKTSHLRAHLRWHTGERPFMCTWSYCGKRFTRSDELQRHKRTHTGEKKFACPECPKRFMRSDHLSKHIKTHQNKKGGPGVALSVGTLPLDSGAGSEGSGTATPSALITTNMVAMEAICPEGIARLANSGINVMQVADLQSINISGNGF

With `O=S(=O)(O)CCC(F)(F)C(F)(F)C(F)(F)C(F)(F)C(F)(F)C(F)(F)F`, the compound was called inactive in assay [1], in [2], in assay [3], in [4], in assay [5] and in assay [6]. Besides, the compound was classed as inactive in assay [7], in assay [8], in [9], in assay [10], in [11] and in assay [12]. In addition, the outcome in [13], in [14], in assay [15], in assay [16], in [17] and in assay [18] was inactive. Besides, the result in assay [19] was inactive.
As to `O=C(O)c1cccc(C(=O)O)c1`, the result in [1], in [2], in assay [3], in assay [4], in [5] and in assay [7] was inactive. Moreover, the compound was called inactive in [9], in assay [10], in [11], in [12], in assay [13] and in [14]. Besides, the result in [15], in assay [16], in [17], in assay [18] and in assay [19] was inactive.
Usually AC50 stands for the midpoint of the concentration-response curve, whichever way the signal moves. As for `O=C1CN(N=Cc2ccc([N+](=O)[O-])o2)C(=O)N1`, the call in assay [1], in assay [2], in assay [3], in assay [4], in assay [7] and in assay [8] was inactive. The compound was called inactive in [9], in [10], in [11], in assay [12], in assay [13] and in [14]. Further, the outcome in [15], in assay [16] and in assay [19] was inactive. Moreover, the concentration at half-maximal activity (AC50) was 27.3 µM (active) in assay [5] and 21.4 µM (active) in assay [18].
As for `C[C@@H](Oc1ccc(CNC(=O)c2cccnc2Oc2ccc3c(c2)OCO3)c(F)c1)C(=O)O`, the compound was called inactive in assay [1], in assay [2], in assay [3], in [4], in [5] and in [7]. The outcome in [8], in assay [9], in assay [10], in assay [11], in [12] and in assay [13] was inactive. The compound was classed as inactive in [14], in assay [15], in assay [16], in assay [18] and in assay [19].
In the case of `CCCC(CCC)C(=O)O`, the compound was classed as inactive in assay [1], in assay [2], in assay [3], in [4], in [5] and in assay [6]. Also, the call in assay [7], in assay [10], in assay [13], in assay [14], in assay [15] and in [16] was inactive. The result in assay [17], in [18] and in [19] was inactive.
Regarding `OC(Cn1cncn1)(Cn1cncn1)c1ccc(F)cc1F`, the compound was called inactive in [1], in [2], in [3], in assay [4], in assay [5] and in [6]. Also, the compound was classed as inactive in [7], in assay [10], in [11], in assay [12], in [13] and in [14]. For the same compound, the outcome in assay [15], in assay [16], in [17], in assay [18] and in assay [19] was inactive.
As to `Nc1ccn([C@@H]2O[C@H](CO)[C@@H](O)[C@@H]2O)c(=O)n1`, the compound was called inactive in [1], in [2], in assay [3], in assay [4], in [5] and in assay [6]. Besides, the outcome in assay [7], in [8], in [9], in assay [10], in assay [11] and in assay [12] was inactive. Further, the result in assay [13], in [14], in assay [15], in [16], in assay [17] and in assay [18] was inactive. In assay [19], the compound was classed as inactive.

The values above are taken from PubChem BioAssay (EPA / NIEHS).
